Measurements: paper PMC13494018

B1: d3r1_design_ppi_340_dldesign_0_cycle1_af2pred (protein)
chain: EKEKVRKEAEKAIKKAKAAAKAAKAGKDLKAAEKAVKEAAKAAKAAVEAGDPELAEKVAKAAQEASTALNAALSKRLAA
B2: d8r1_design_ppi_92_dldesign_0_cycle1_af2pred (protein)
chain: ERERERAAIRALLATVDAEYAKAAKEGPEAADAGIERVAAAAAAAGALGPDTASAGRFAVGVYRTLAEKVKAAWAA
B3: d8r1_design_ppi_427_dldesign_0_cycle0_af2pred (protein)
chain: MSRIAAWVIAAISAAATDPAEADKVAARAAEEALANPEKADEALALAAETARAAGLDAATVDAAVARIRALVAAL
B4: d3r1_design_ppi_123_dldesign_0_cycle0_af2pred (protein)
chain: SENDKITLEQAKKLLEKEAKRAAEVAEKIDKEKAKKIKKYAEEALKKGKLTELAKAVKKVSEELEKYEKKLKEEEEKA
B5: d3r1_design_ppi_576_dldesign_0_cycle1_af2pred (protein)
chain: GEEEEKAKETIKKMEELAKKGAENPEKGKEYVAEAMRIGRETAKELSEEVGEKVLKKAEEIASEAMKKVLENKKKLA
B6: d3r1_design_ppi_130_dldesign_0_cycle0_af2pred (protein)
chain: SASEKANNELAAKLAVESAKKYLEEAEKLEKEDKEKAKKLLKEIAEKAEAGVKAFADSPEAPELKKLAEEAKAKIEEI
B7: d3r1_design_ppi_230_dldesign_0_cycle1_af2pred (protein)
chain: TLAESALKALKVIGKAAVEVAKELGEEVYKKVKKEVEKLLKEVESASPEERAKLAAEAAKKMQKKLEELEKLLKEKKKK
B8: d3r1_design_ppi_688_dldesign_0_cycle0_af2pred (protein)
chain: MEELAEKAAKTASAALKEYATEEEKEEAEKKSKEFEKLAEEGKKNPEKAEEVLKELLEKAKEYQKKLEEKEKKEKEE
B9: d3r1_design_ppi_79_dldesign_0_cycle0_af2pred (protein)
chain: MTDEEIAKKLIEVAKKAKEEAEKKLKDDPEKVKKVKEIAEEAIKEAKKDPKKGPEALQKAAEEMEKLVKE
B10: d3r1_design_ppi_595_dldesign_0_cycle1_af2pred (protein)
chain: DLFKKGIEEAEKAYKKYPKLGLAVAQLVLAKYFLEAAKKSTPEEAKNYLEAAKLALEKSKELLKEVEAKLKAE
B11: d3r1_design_ppi_53_dldesign_0_cycle1_af2pred (protein)
chain: ASEADRAQVRAEGMAEALKLRAEAAAPLLSPEAVAEIKALAEKMAADPENRDAYYAAAVALLDAALAAAKA
B12: d3r1_design_ppi_677_dldesign_0_cycle1_af2pred (protein)
chain: MEEKKKKIDEKLILAGELAKKNGLLGEIVAKKAIEEGRKAGITEFSEEAVEALKIAFAAGAAARAALAAALA
B13: d3r1_design_ppi_121_dldesign_0_cycle0_af2pred (protein)
chain: DEALKTAEKAAKEVEELAKEAKEAGDEETAKGLEEMLEKIKELLEKAKKDPSKAKEYAKTAEAIAKVAKKNYEESLKKLKEEKE
B14: d8r1_design_ppi_1117_dldesign_0_cycle1_af2pred (protein)
chain: AAAEAQARALAAELLAEAFDDPELAARALALPPHHAAALAAGQIVAKKSDEEAAAAVARANQVHALAAAAAAAA
B15: d3r1_design_ppi_36_dldesign_0_cycle1_af2pred (protein)
chain: EEERLKEAEETYKKLLEELYKESLKEIEEAAKKGPEAAKKALEKAKAEFDEYEKGLLPEYAKEVKEKLEKEAEKLIKKAK
B16: d3r1_design_ppi_648_dldesign_0_cycle0_af2pred (protein)
chain: GEEAAKKSKEAEKALEEAKKILKEGGKEGEEKAKKLVEEKVKELKKWGKETGTGGEALAKILKEEFEKAKKEK
B17: d3r1_design_ppi_687_dldesign_0_cycle0_af2pred (protein)
chain: MKKEEEEKKKKEKLKKKVEEKKEELKELKKAKEELEKAIEKLKPLAEKDPRIKANAEAAKKAAEEELKKKEEELEKLKKELE
B18: d3r1_design_ppi_135_dldesign_0_cycle1_af2pred (protein)
chain: GSLEEYEKLLAENSKLAVEKATKAAKEEVKKKGTEEAAKEATKRLEALAKALKSSGFKGTKEEAEKAKEAAKKLEKEAKKIAK
B19: d3r1_design_ppi_608_dldesign_0_cycle1_af2pred (protein)
chain: ATEEAKKYAEKAKELAKKAEEAAKKEGVEAGEEYLEKAKEEVLKAYKYAAESGDEEAKKAAEEALEAVEKAEKEIEKIKKEKE
B20: d3r1_design_ppi_404_dldesign_0_cycle1_af2pred (protein)
chain: NKVEVAQKAYDKAKEAKEKMIKEAKENPEAKPKIPEIEALMKKAQEEAVGKAVELLDKGATPEEALKAAEKIIKEAEKKAKEIIE
B21: d3r1_design_ppi_121_dldesign_0_cycle1_af2pred (protein)
chain: MKALEEAKKAAEKVKKLAKEAKELGDEETAKGLKEMEEEIKKLYKKAKEDPSKAEEYAEIAKKIAEIAKKHYEESKKKLEKEKE
B22: d8r1_design_ppi_1354_dldesign_0_cycle1_af2pred (protein)
chain: SRAAAAKAFGKAAVEQLKKLAKAAGAEEARKLAKQLQADFAAFAAAVPEVAAEFKAAAEAAKKAAEEVAKEQEAKAAAAAAA
B23: d8r1_design_ppi_860_dldesign_0_cycle0_af2pred (protein)
chain: DEAYELAAEALARASELRAAAAAARAARGAAGVAEAAALDAEAVRVLEEAAKKLKALGSGLGKNLEAAARRLAERAAAATAAARA
B24: d3r1_design_ppi_404_dldesign_0_cycle0_af2pred (protein)
chain: SMTEIAQKAYEKAEEARKKMLKKAEEDPEARPKLPEIEALMKEAREKAVSAVVELLTKGESEEEAMKKAEEIIEEAKKEAEKIMK
B25: d3r1_design_ppi_418_dldesign_0_cycle0_af2pred (protein)
chain: SEAEAVKATLKGAKETVKELKKEAEKNPEKAEEYAKEAEKIAKAAEKLAEKSSEEAKKEAKEVKEEAKEAKKLAKKIIEEKKAKE
B26: d3r1_design_ppi_418_dldesign_0_cycle1_af2pred (protein)
chain: DKNEAIKNTLKGAEKAVKELKKEAIKDPEKAEEYAKRAEEIAKAAKELAKQGTEEAKEEAKKVEKEAKEAKKEAKKVVEEKKKKE
B27: d8r1_design_ppi_568_dldesign_0_cycle1_af2pred (protein)
chain: AARHLALAIRGVLKADDAGDAEAAAKAKALLAKAAAALAAGDEAAAKAYATQAAAVADPAYAPVAEAVAAAAAA
B28: d3r1_design_ppi_688_dldesign_0_cycle1_af2pred (protein)
chain: AVENAKKAAEQATKALKAYATEEEKEEAEKKGKEFKKLAEEAKADPSKAEEVLNKLLKEAKEYDKKLEEKEKKEKEE
B29: d3r1_design_ppi_578_dldesign_0_cycle0_af2pred (protein)
chain: MEELEEARKRADELEKEVKKLEPLFKEASKEAAELAENAKKAIEAAKKFIEDKSQIELAQRAVDQAEKNLKLAKELMEKILKEK
B30: d3r1_design_ppi_237_dldesign_0_cycle0_af2pred (protein)
chain: TPLEQLGKLVKEAKKAAKEAKELIKKGKAKEAAKLAREAAKKQIEKAKKIGEEYPEAKASAEAAAAYIEALAKEVEKEAKAAEA
B31: d3r1_design_ppi_578_dldesign_0_cycle1_af2pred (protein)
chain: MEELEEAKKRAEELKKEVEENKEKFKEASKEAQELADNSLKAIKAAFKYIEEKEEVENAKRAVEVAEENYKKAKELAEKLLKEK
B32: d3r1_design_ppi_175_dldesign_0_cycle1_af2pred (protein)
chain: GSAATLAATAAKLAVKSAKKEMEEAKKNPETGPERLEKYAEILEKAAKDAKATGTAEAKEAAKEAEKEAKKAKEEAKKLK
B33: d3r1_design_ppi_369_dldesign_0_cycle1_af2pred (protein)
chain: AVPAELREILSKQALAKMEELEKEAKEKADTPEGLEVMEEAAEWFREAAKGLRAAGDEETAKKMEEKAKELEELAKEKKEK
B34: d3r1_design_ppi_25_dldesign_0_cycle1_af2pred (protein)
chain: SMAAKSAELRAESRRESILAAARQFAAENPAQGPRALAKAEELVAKAKEFAAATKDPAEAAAFAAQQAEEFRAYLAALEAEAA
B35: d3r1_design_ppi_541_dldesign_0_cycle1_af2pred (protein)
chain: MEEEKKKIEEEIEEVKEALKEAEKLFAKDPVAGAKYAENLAIALKKRGLSEEAINLAKEAAEKLKAEAEKVKAA
B36: d3r1_design_ppi_123_dldesign_0_cycle1_af2pred (protein)
chain: DPAVETTKANGKALLTKVAKEAAEVAAKIDPAKAKEITDYAAKALKAGDVTEIAKAVKKVSEELEKYKKELEKKEKEA
B37: d3r1_design_ppi_168_dldesign_0_cycle1_af2pred (protein)
chain: ANKEEAKKAATEGQDAMAELRALKKEGGDPEEIKKAGDKAIESYEKAGELDPSIKERADKMIEAAKKLTEEGIKASKEK
B38: d3r1_design_ppi_589_dldesign_0_cycle1_af2pred (protein)
chain: MEEDAKKAQEVADLLAKTAATGPAYADEAIAKTAEVLGPYFAEKLKKAIAAGPEEVKKMYDIVKQHAENIKAA

These binders were tested against VTCN1, Q7Z7D3.
Chain of VTCN1, Q7Z7D3 (Q7Z7D3 whole entry): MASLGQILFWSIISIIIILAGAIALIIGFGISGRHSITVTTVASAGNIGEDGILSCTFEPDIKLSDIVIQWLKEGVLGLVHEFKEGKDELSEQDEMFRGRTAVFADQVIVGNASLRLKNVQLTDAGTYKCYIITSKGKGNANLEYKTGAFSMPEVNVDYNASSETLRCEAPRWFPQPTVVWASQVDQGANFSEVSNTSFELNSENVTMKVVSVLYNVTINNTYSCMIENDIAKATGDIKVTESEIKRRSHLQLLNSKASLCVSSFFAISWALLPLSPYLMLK

Binding in a display sort, inactive:
B1 not found
B4 not found
B5 not found
B6 not found
B7 not found
B8 not found
B9 not found
B10 not found
B11 not found
B12 not found
B13 not found
B15 not found
B16 not found
B17 not found
B18 not found
B19 not found
B20 not found
B21 not found
B24 not found
B25 not found
B26 not found
B28 not found
B29 not found
B30 not found
B31 not found
B32 not found
B33 not found
B34 not found
B35 not found
B36 not found
B37 not found
B38 not found

The binders below were run against PDL1, Q9NZQ7.
Chain of PDL1, Q9NZQ7 (Q9NZQ7 whole entry): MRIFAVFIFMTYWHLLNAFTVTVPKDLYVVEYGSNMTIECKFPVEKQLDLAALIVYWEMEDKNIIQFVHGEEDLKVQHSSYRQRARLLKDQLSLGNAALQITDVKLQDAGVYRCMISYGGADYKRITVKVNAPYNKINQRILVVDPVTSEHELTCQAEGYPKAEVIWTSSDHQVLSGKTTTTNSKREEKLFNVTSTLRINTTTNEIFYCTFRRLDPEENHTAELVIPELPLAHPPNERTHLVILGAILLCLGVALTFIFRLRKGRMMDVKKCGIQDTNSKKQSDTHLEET

Binding in a display sort, inactive:
B2 not found
B3 not found
B14 not found
B22 not found
B23 not found
B27 not found
